# Assay outcomes (PubChem)
# GRK2 aptamer HTS – inhibitors of human GRK2 displacing RNA aptamer. P25098. bead flow cytometry, FAM-aptamer displacement from GRK2. inhibition of aptamer binding, % at 10 µM. 330,000 compounds, 0.59% hits;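 active = inhibition of aptamer binding above 40%, roughly 3 SD of noise, on plates passing a quality check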;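 also: median bead fluorescence of bound FAM aptamer so fluorescent compounds give negative values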
# HDAC3 inh – inhibitors of human histone deacetylase 3 | O15379 | recombinant HDAC3, fluorogenic peptide/trypsin coupled, fluorescence | inhibition, % at 8.3 µM | 320,000 compounds, 0.15% hits; in the data active = inhibition above about 26%, passing the limit was not always enough; inconclusive = no clear call, values can overlap the other calls
# H9c2 protect – myocardial damage modulation in H9c2 cells; 360,000 compounds, 0.63% hits; H9c2 cardiomyocytes, H2O2 injury protection, ATPLite, 2 h; protection from H2O2 cell death, % at 20 µM;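 active = compounds giving at least 50% protection of heart cells from peroxide-induced death in the single-dose screen, raw or plate-pattern-corrected value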;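 also: 0% = DMSO wells with peroxide and 100% = DMSO wells without peroxide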
# Neddyl block – inhibitors of human cullin neddylation; TR-FRET cullin neddylation, biochemical; inhibition, % at 25 µM; 360,000 compounds, 0.58% hits; in the data active = inhibition above about 36%
# Target sequence (P61081 whole entry, looked up): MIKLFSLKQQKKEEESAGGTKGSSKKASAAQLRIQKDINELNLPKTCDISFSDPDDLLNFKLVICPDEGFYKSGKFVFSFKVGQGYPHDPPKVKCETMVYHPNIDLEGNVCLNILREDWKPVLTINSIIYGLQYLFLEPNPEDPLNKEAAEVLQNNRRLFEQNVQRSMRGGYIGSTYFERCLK
# Target sequence (Q13564 whole entry, looked up): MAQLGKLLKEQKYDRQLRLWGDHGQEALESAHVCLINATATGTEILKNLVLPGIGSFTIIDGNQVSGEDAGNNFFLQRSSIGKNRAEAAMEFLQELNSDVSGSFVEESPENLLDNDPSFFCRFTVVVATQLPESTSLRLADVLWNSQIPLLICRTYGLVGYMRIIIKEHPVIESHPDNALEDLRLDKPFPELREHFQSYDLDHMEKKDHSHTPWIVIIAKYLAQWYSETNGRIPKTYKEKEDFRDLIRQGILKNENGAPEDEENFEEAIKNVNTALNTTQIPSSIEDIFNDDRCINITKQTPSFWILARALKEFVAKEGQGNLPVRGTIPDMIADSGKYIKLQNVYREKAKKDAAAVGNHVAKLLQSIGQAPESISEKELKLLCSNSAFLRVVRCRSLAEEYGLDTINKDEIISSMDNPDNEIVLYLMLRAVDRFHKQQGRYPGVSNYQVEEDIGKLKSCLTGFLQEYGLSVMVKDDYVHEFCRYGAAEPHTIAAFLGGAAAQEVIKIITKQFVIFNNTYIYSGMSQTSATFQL
# GRK2 inh confirm – human GRK2 inhibition confirmation, cherry pick 1; aptamer displacement, % at 10 µM; 2,000 compounds, 4% hits; AID 504451; shares compounds with GRK2 aptamer HTS; bead-bound GRK2, FAM-aptamer displacement, flow cytometry;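 active = aptamer displacement above 40%, near three times the noise of non-fluorescent compounds, on plates passing quality checks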;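 also: negative values mostly reflect intrinsic compound fluorescence rather than true enhancement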
# Aptamer quench – fluorescent aptamer quenching in GRK2 counter-screen dose response. shares compounds with GRK2 aptamer HTS. Fluorescent RNA aptamer beads, flow cytometry; hits give high values. fluorescence change (kMESF span), kMESF (test concentration not listed). 110 tested, under 10 active;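 active = compounds whose bead fluorescence drops by more than 37 kMESF across the dose range, marking them as dye quenchers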
# FAM quench CP1 – quenches fluorescent RNA aptamer, GRK2 hit artifact | shares compounds with GRK2 aptamer HTS | Carboxyfluorescein RNA aptamer on beads, flow cytometry quenching; hits give low values | fluorescence response (% of DMSO), % at 10 µM | 2,000 tested, under 10 active;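 active = compounds that quench the bead-bound fluorescent RNA probe, cutting fluorescence to under half of the solvent control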;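 also: counterscreen run without GRK2 so only probe quenching by compound is measured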
# GRK2 CP2 – human GRK2 inhibition confirmation, cherry pick 2; shares compounds with GRK2 aptamer HTS; bead-bound GRK2, FAM-aptamer displacement, flow cytometry; inhibition of aptamer binding, % at 10 µM; 360 tested, under 10 active;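 active = inhibition of aptamer binding above 40%, about triple the noise seen with nonglowing compounds, on plates passing quality control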;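 also: negative values mostly come from compounds that fluoresce themselves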
# FAM quench SP – counter-screen for GRK2 binding hits: quenchers of fluorescent RNA aptamer; shares compounds with GRK2 aptamer HTS; carboxyfluorescein RNA aptamer beads, flow cytometry quenching; hits give low values; fluorescence response vs DMSO, % at 10 µM; 360 tested, under 10 active;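 active = response vs DMSO under 50%, meaning signal dropped by over half, treated as fluorescence quencher; inconclusive = no clear call, values can overlap the other calls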;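 also: labelled aptamer on streptavidin beads without GRK2 as a quench counter-screen; 100% = bead fluorescence of DMSO wells and lower means quenching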
# Starred values were filed as active, the others as inactive; ? = inconclusive; nt = no result shown. Rows were chosen to be rich in hits. Some 1.8% of all compounds tested hit in one or more screens of this group.
SMILES,GRK2 aptamer HTS,HDAC3 inh,H9c2 protect,Neddyl block,GRK2 inh confirm,FAM quench CP1,others
COc1ccc(C(=O)NCCNC(=O)c2ccc(OC)cc2)cc1,nt,7.9,3.4,0.4,nt,nt,
COc1cc(/C=N/NC(=O)c2ccc(CSc3nc4ccccc4[nH]3)cc2)ccc1O,3.0,-11.5,52.0*,17.6,nt,nt,
O=C(O)CSc1nc2sc3c(c2c(=O)n1-c1ccccc1)CCC3,3.0,4.6,4.9,-0.6,nt,nt,GRK2 CP2=-22.3;FAM quench SP=104.0
COc1cc(-c2c(-c3ccsc3)sc3ccccc23)cc(OC)c1OC,0.0,7.0,-6.3,-69.7,nt,nt,
CN(C)c1cccc(C(=O)OCc2cc(=O)oc3cc(O)ccc23)c1,54.0*,-27.9,21.2,nt,54.8*,100.7,Aptamer quench=4
CC1CCN(C(=O)CCc2ccc(Oc3cc([N+](=O)[O-])cc([N+](=O)[O-])c3)cc2)CC1,2.0,8.4,-10.5,-36.5,nt,nt,
Cc1ccccc1NC1=NC(=S)N(CC(N)=O)C12CCOC(C)(C)C2 (stereo unspecified),1.0,-2.6,7.1,6.6,nt,nt,
COc1ccc(CCC(=O)N(C)CC(=O)Nc2ccc(N3CCOCC3)cc2)cc1,3.0,-5.1,-0.8,-0.4,nt,nt,
O=C(Nc1cc([N+](=O)[O-])ccc1O)c1cccc(NC(=O)c2ccco2)c1,78.0*,8.6,2.0,-40.6,1.4,102.8,
Cc1cc(=O)oc2cc(OCC(=O)NC3CCCC3)ccc12,0.0,3.7,-0.2,21.5,nt,nt,
Cc1ccc(CSc2nnc(SCC(=O)N/N=C/C=C/c3ccccc3[N+](=O)[O-])s2)cc1,0.0,4.4,-15.8,-3.6,nt,nt,
CC(=O)COC(=O)c1cccc(N2C(=O)C3C4C=CC(C4)C3C2=O)c1 (stereo unspecified),80.0*,5.1,7.1,-7.2,2.0,103.6,
COc1ccc(NC(=S)N2CCN(c3ncccn3)CC2)c(OC)c1,nt,8.2,6.6,-0.8,nt,nt,
Cc1ccc(S(=O)(=O)C[C@@H]2OC[C@H](Cc3ccccc3)N2S(=O)(=O)c2ccc(C)cc2)cc1,nt,nt,nt,-1.2,nt,nt,
CNc1ccc(S(=O)(=O)NCC(=O)OCC(=O)Nc2cccc(Cl)c2Cl)cc1[N+](=O)[O-],4.0,1.5,10.0,-31.1,nt,nt,
COc1cc(NC(=O)C2CC(c3ccccc3Cl)=NO2)cc(OC)c1OC (stereo unspecified),1.0,2.9,-8.3,0.7,nt,nt,
Cc1cn(C2OC(COC(=O)c3ccccc3)C(OC(=O)c3ccccc3)C2OC(=O)c2ccccc2)c(=O)[nH]c1=O (stereo unspecified),100.0*,nt,12.3,0.2,-1.1,103.7,
O=C(NCc1cccnc1)c1cc(C2CCCCN2S(=O)(=O)c2cccc3cccnc23)on1 (stereo unspecified),nt,nt,9.4,0.9,nt,nt,
CCC(=O)OCC(=O)[C@@]1(OC(=O)CC)[C@@H](C)C[C@H]2[C@@H]3CCC4=CC(=O)C=C[C@]4(C)[C@@]3(Cl)[C@@H](O)C[C@@]21C,0.0,8.2,6.4,-5.5,nt,nt,
COc1cccc(CC2(CO)CCCN(Cc3cn[nH]c3-c3ccccc3)C2)c1 (stereo unspecified),99.0*,-5.1,-7.5,1.7,-3.4,101.7,
COc1ccc(OC)c(NC(=O)Cc2c(C(=O)O)n(C)c3ccccc23)c1,47.0*,3.5,6.2,7.8,nt,nt,GRK2 CP2=22.1;FAM quench SP=99.0
CC1=NN(c2cccc(C(=O)O)c2)C(=O)/C1=C\C=C\c1ccco1,83.0*,6.4,6.6,-22.2,59.9*,96.5,Aptamer quench=9.6
CN=c1scc(-c2ccccc2F)n1/N=C(\C)c1cccnc1,2.0,-0.6,-18.9,-5.3,nt,nt,
CC(=O)Oc1c(Cl)cc(N(C(C)=O)S(=O)(=O)c2ccccc2)c2ccccc12,0.0,0.1,2.6,4.8,nt,nt,
CN(Cc1ccccc1)C(=O)COC(=O)c1cc(=O)[nH]c2ccccc12,2.0,-0.6,-3.7,19.2,nt,nt,
SMILES,GRK2 aptamer HTS,HDAC3 inh,H9c2 protect,Neddyl block,GRK2 inh confirm,FAM quench CP1,others
COc1ccc(CN2CCNC(=O)C2CC(=O)NCCSc2nccn2C)cc1OC (stereo unspecified),3.0,-7.4,8.7,8.8,nt,nt,
Cc1ccc(-n2ncc3c(NCc4cccnc4)ncnc32)cc1C,47.0*,-3.6,-13.3,nt,-2.2,103.8,
COc1cccc(/C=N/NC(N)=S)c1OCc1ccccc1Cl,0.0,-2.4,-1.1,19.2,nt,nt,
CCn1cc([N+](=O)[O-])c(=O)c2cc(F)c(N3CCOCC3)cc21,64.0*,-9.3,6.6,7.6,0.5,98.2,
COc1ccc(-c2nc3ccc(C(=O)NCC(OC)OC)cc3nc2-c2ccc(OC)c(OC)c2)cc1OC,0.0,7.2,23.6,7.7,nt,nt,
C1CCCCCC2(CCCCC1)OCC(CN1CCOCC1)O2 (stereo unspecified),0.0,nt,-8.7,2.2,nt,nt,
O=C(N/N=C/c1ccc([N+](=O)[O-])cc1)c1cc(-c2ccc3c(c2)OCO3)n[nH]1,nt,-0.3,-5.3,-1.8,nt,nt,
COc1ccc(/C=C\C(=O)NCc2ccc3c(c2)cc(C)n3C)cc1OC,4.0,5.9,10.9,-122.6,nt,nt,
CC(C)(Cl)C1Cc2cc3ccc(=O)oc3cc2O1 (stereo unspecified),2.0,-4.1,-7.1,nt,nt,nt,
CCOC(=O)c1ccc(NC(=O)CC2S/C(=N/N=C3/NC(=O)CS3)NC2=O)cc1 (stereo unspecified),6.0,3.7,10.3,-4.5,nt,nt,
CCN(CC)c1ccc(NC(=O)Cn2nnc(-c3cccc(OC)c3OC)n2)c(C)c1,95.0*,-8.1,-6.8,-1.9,1.0,96.3,
CC(C)c1nnc(NC(=O)c2cccs2)s1,44.0*,-0.9,4.2,-2.4,-2.9,97.7,
OCCC1CN(Cc2cn[nH]c2C2CCCCC2)CCN1C1CCCC1 (stereo unspecified),0.0,-2.7,4.0,2.1,nt,nt,
CCc1nnc(NC(=O)c2cc(-c3ccccn3)nc3ccccc23)s1,0.0,0.9,14.0,-26.7,nt,nt,
Nc1c2c(nc3sc4c(c13)CCCC4)CCCCCC2,83.0*,-1.3,-26.0,-45.2,-4.4,92.1,
CCCn1c(SC(C)C(=O)NCC2CCCO2)nc2sc(CC)cc2c1=O (stereo unspecified),0.0,nt,-0.4,-10.3,nt,nt,
Cc1cccc(S(=O)(=O)Nc2cc(Cl)ccc2N2CCOCC2)c1,81.0*,15.4,-8.9,5.6,-2.4,106.4,
O=C(NCc1ccco1)c1cccc(NC(=O)c2ccco2)c1,0.0,3.6,6.2,3.6,-3.0,100.7,
Cc1csc(NC(=O)CSc2nnc(NC(=O)COc3ccc(Cl)cc3)s2)n1,0.0,1.5,2.4,-16.4,nt,nt,
CCN1C(=O)/C(=C\c2nc3ccccc3c(=O)n2-c2ccccc2)c2ccccc21,4.0,0.9,16.5,-8.0,nt,nt,
O=C(CCc1ccccc1)Nc1nc2n(n1)C(c1ccc(Cl)cc1)CC(=O)N2 (stereo unspecified),100.0*,-6.0,6.2,7.8,-2.8,94.7,
COCCNC(=O)c1c[nH]c2ccc(S(=O)(=O)Nc3ccc(F)cc3F)cc2c1=O,91.0*,0.1,-0.2,5.1,6.9,98.9,
